Assay outcomes: PubChem BioAssay, National Center for Advancing Translational Sciences (NCATS)
DT40 TDP1 no CPT – qHTS for Inhibitors of human tyrosyl-DNA phosphodiesterase 1 (TDP1): qHTS in cells in absence of CPT | AID 686978, 2013 | Potency, µM (highest dose often 46.2 µM), inactives show at the highest dose activity change, negative = growth inhibition, most hits filed as inhibitors | 420,000 tested, 15% active | DT40 Tdp1-/- hTDP1 cells, no CPT, ATP luminescence, 48 h; note: potency is the fitted concentration of half-maximal effect; % is set by controls: 0 for no effect and ±100 for the full control effect; nearly all actives have a fitted effect of over 55% in size
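Chicken DT40 Tdp1-/- cells stably complemented with human TDP1 were seeded at 400 cells/well with DMSO in place of 20 nM camptothecin. After compound pinning, cells grew at least 48 hr at 37 °C; viability read by CellTiter-Glo luminescence.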
TDP1 inh – TDP1 (human) enzyme inhibition | Q9NUW8 | recombinant TDP1, AlphaScreen DNA substrate cleavage | Potency, µM (series often up to 130 µM), without a hit: top-dose activity change, negative = inhibition, hits mostly inhibitors | 350,000 tested, 0.28% active; note: potency is the fitted concentration of half-maximal effect; % is set by controls: 0 for no effect and ±100 for the full control effect; nearly all actives have a fitted effect of over 40% in size
Target sequence (Q9NUW8 whole entry, looked up): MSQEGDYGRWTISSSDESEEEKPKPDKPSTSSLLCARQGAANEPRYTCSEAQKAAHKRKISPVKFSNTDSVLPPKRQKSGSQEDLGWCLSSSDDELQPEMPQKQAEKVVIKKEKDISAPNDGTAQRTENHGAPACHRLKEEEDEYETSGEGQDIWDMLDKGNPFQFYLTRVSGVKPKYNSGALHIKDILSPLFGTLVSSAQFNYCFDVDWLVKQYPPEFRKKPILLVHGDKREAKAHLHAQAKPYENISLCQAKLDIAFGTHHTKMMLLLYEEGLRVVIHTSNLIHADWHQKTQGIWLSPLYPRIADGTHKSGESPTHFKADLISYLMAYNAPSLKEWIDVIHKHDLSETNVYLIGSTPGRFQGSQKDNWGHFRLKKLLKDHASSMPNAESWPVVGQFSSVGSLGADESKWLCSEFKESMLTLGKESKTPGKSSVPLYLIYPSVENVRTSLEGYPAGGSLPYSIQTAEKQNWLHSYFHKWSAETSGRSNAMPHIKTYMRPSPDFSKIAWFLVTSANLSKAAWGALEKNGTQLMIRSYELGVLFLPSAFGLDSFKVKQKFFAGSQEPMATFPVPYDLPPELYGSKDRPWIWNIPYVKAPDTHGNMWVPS
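Steps: enzyme plus compound, 15 min RT; add biotin/phosphotyrosine-FITC oligonucleotide (15 nM final), react 5 min; add donor/acceptor beads (10 ug/ml final), 10 min; read AlphaScreen. Tdp1 at 1 nM final.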
TGFb inhibitor – TGF-b pathway inhibition; HepG2 CAGA-GFP TGF-b/SMAD3 reporter, GFP fluorescence, 18 h; TGF-beta stimulated, 500 pg/mL final; Potency, µM (titrated, usually from 46.1 µM), for the others: at the top dose activity, negative = inhibition, hits mostly inhibitors; 410,000 tested, 1.2% active; note: potency is the fitted concentration of half-maximal effect; % is set by controls: 0 for no effect and ±100 for the full control effect; nearly all actives have a fitted effect of over 65% in size
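TGF-beta reporter screen: HEPG2 CAGA-GFP, 1% FBS, 500 pg/mL TGF-beta final, 18 h; per-cell GFP summed per well; curves fitted and categorized by class.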
TDP1 cell CPT – DT40-hTDP1 cell growth loss with CPT; chicken DT40 Tdp1-/-;hTDP1 cells + 20 nM CPT, ATP luminescence, 48 h; Potency, µM (doses to about 46.2 µM), for inactives: top-dose activity change, negative = growth inhibition, actives largely listed as inhibitors; 420,000 tested, 12% active; AID 686979; note: potency is the fitted concentration of half-maximal effect; % is set by controls: 0 for no effect and ±100 for the full control effect; nearly all actives have a fitted effect of over 55% in size
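Chicken DT40 Tdp1-/- cells stably complemented with human TDP1 were seeded at 400 cells/well in medium containing 20 nM camptothecin, exposed to pin-transferred compounds, and grown at 37 °C for at least 48 hr. Viability was read as ATP luminescence.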
HepG2 viability – HepG2 cytotoxicity, counter-screen for TGF-b inhibitors. 410,000 tested, 0.76% active. HepG2 CAGA-GFP viability, ATP luminescence, 18 h. Potency, µM (doses to about 46.1 µM), for the others: top-dose activity change, negative = cytotoxicity, hits mostly cytotoxic; note: potency is the fitted concentration of half-maximal effect
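CellTiter-Glo luminescence gave cytotoxicity after 18 hours at 37 degrees C. The cells were HepG2 CAGA-GFP in 1% FBS DMEM, stimulated with 500 pg/mL TGF-beta after compound addition. %Activity was normalised to no-cell wells (complete cell-killing) and DMSO (no toxicity), and curves were fitted and classified.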
IL-1B inflam inh – inflammasome signaling inhibition, IL-1 beta readout; THP-1 LPS/ATP IL-1B secretion, AlphaLISA, 16 h; active compounds read low; 360,000 tested, 4.7% active; activity change, % at 57.5 µM; in the data active = activity change below about -50%; inconclusive = mostly about -30% to -49%; note: % is set by controls: 0 for no effect and ±100 for the full control effect
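Secreted IL-1B measured by AlphaLISA bead assay after 16 h compound exposure of THP-1 cells; compounds (final up to 57.5 uM) added 1 h before LPS (250 ng/mL) and ATP (1.25 mM) stimulation; lower signal means less secretion.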
Numbers without * were called inactive; u = inconclusive; x = no result shown. Only some compounds are listed: those with a hit (about 19% of all), similar ones and a draw of the others. Unless noted, calls come from the whole dose curve; as a rule, active = well fitted curve in the direction sought with a large enough effect; inconclusive = small, poorly fitted or top-dose-only effect, or another doubt; inactive = no such curve, though single readings can be large; an effect the other way counts as inactive or inconclusive.

SMILES	DT40 TDP1 no CPT	TDP1 inh	TGFb inhibitor	TDP1 cell CPT	HepG2 viability	IL-1B inflam inh
Cc1cc(C)n2nc(SCC(=O)NC3CCCC(C)C3C)nc2n1 (configuration not stated)	29%	0%	0%	-10%	-5%	10
Cc1ccc(S(=O)(=O)N/N=C/c2ccc(C#N)cc2)cc1	u	x	12%	-11%	-3%	-5
Cc1nnc(N/N=C/C(C)c2ccccc2)[nH]c1=O (configuration not stated)	1%	1%	8%	2%	-9%	-100*
COc1ccc(CN2CCC(C(=O)NC(c3ccc4c(c3)OCO4)c3ccccn3)CC2)cc1 (configuration not stated)	-16%	x	-8%	4%	-19%	-2
O=C(Nc1ccccc1)c1cccc(N2C(=O)C3C4CC(C(Br)C4Br)C3C2=O)c1 (configuration not stated)	5%	2%	-2%	-5%	1%	6
Cc1ccc2c(c1)c(=O)c1c3n2CCN(C(=O)CCl)C3CC1 (configuration not stated)	16µM*	x	-1%	26µM*	-4%	-15
CCC1(CC)C(=O)C(C)(C)C(=O)OC1c1cccs1 (configuration not stated)	21µM*	7%	u	u	4%	18
NC(=S)n1[nH]c(-c2ccc([N+](=O)[O-])cc2)c(N=Nc2cccc(Cl)c2)c1=O	6.5µM*	8%	u	8.2µM*	-43%	u
CC(=O)N1CCN(C(=O)C2CCN(S(=O)(=O)c3ccccc3C(F)(F)F)CC2)CC1	-15%	-2%	-9%	-8%	-8%	19
CC(=O)Cc1nsc(NC(=O)c2ccc(Br)o2)n1	1.6µM*	1%	-2%	u	7%	16
O=C(Oc1ccc(Br)cc1C(=S)N1CCOCC1)c1ccc(F)cc1	-8%	3%	3%	-24%	9%	4
COC(=O)c1cc2oc3ccccc3c2n1Cc1cccc(C)c1	u	-7%	0%	-27%	-8%	x
COc1cc(=O)n2c(c1C(=O)NC(C)c1ccco1)CCN(CC=C(C)C)CC2 (configuration not stated)	-5%	x	x	-12%	x	x
O=C(CSc1ccccc1Cl)c1ccco1	8.2µM*	-6%	u	21µM*	-25%	-13
CN(C)S(=O)(=O)c1ccc2c(c1)N(CC(=O)Nc1ccc(OC(F)(F)F)cc1)C(=O)CS2	u	0%	u	16µM*	-39%	x
COc1cc2c(cc1OC)C(c1ccc(OC)c(OC)c1OC)CC(=O)N2 (configuration not stated)	2%	3%	6%	-3%	-4%	24
Cc1ccc(NC(=O)c2cc(-c3ccco3)on2)cc1C	u	4%	13%	u	-1%	-12
C=CCCO[C@@H]1O[C@@H](C)[C@H](O)C[C@H]1O	-1%	1%	0%	0%	-4%	0
Cc1cccc2c(=O)cc(C(F)(F)F)[nH]c12	u	3%	u	u	-49%	21
O=S(=O)(Nc1nc2ccccc2nc1NCC1CCCO1)c1cccc(Cl)c1 (configuration not stated)	16µM*	0%	u	u	-14%	33
O=C(NCCNC(=O)c1cc(OCC(F)(F)F)ccc1OCC(F)(F)F)Nc1ccc(OC(F)(F)F)cc1	23µM*	1%	-4%	u	-22%	65
